Screening data as filed in PubChem BioAssay.
PNC inhibitor – High Content Assay for Compounds that inhibit the Assembly of the Perinucleolar Compartment; PC3M PTB-GFP, PNC prevalence imaging, 16 h; hits give low values; activity change (PNC), negative = inhibition, % at 10 µM; 3.1% of 140,000 active;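 active = readout at or below -70, meaning at least 70% loss of cells showing the perinucleolar compartment, a nuclear body marking cancer cells; inconclusive = readout between -30 and a set limit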;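 note: plate controls were DMSO wells for no effect and camptothecin positive control wells for full effect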
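PC3M cells stably expressing PTB-GFP, 750–1000 cells/well, treated 16 h at 37 °C with compound (23 nl of library stock), in duplicate. After paraformaldehyde fixation and Hoechst stain, imaged at 20x; PNC prevalence scored by image analysis.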
ALOX12 inhib – qHTS Assay for Inhibitors of 12-hLO (12-human lipoxygenase); 0.12% of 150,000 active; purified 12-hLO, xylenol orange hydroperoxide absorbance; Polyunsaturated fatty acid lipoxygenase ALOX12 (Homo sapiens), P18054; AID 1452, 2008; Potency, µM (top dose mostly 57.1 µM), for inactives: at the highest dose activity change, negative = inhibition, hits mostly inhibitors; note: potency is the fitted concentration of half-maximal effect; nearly all actives have a fitted effect of over 55% in size
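Hydroperoxide formation by human 12-lipoxygenase from 40 uM arachidonic acid was followed colorimetrically via ferric-xylenol orange complex, using the 573/405 nm absorbance ratio. Enzyme concentration was 150 nM, with 30 min reaction at room temperature.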
ALOX15B inhib – qHTS Assay for Inhibitors of 15-hLO-2 (15-human lipoxygenase 2). Polyunsaturated fatty acid lipoxygenase ALOX15B (Homo sapiens), O15296. purified 15hLO-2, xylenol orange hydroperoxide absorbance. Potency, µM (highest dose often 57.1 µM), without a hit: at the top dose activity change, negative = inhibition, usual class: inhibitors. 0.56% of 110,000 active; note: potency is the fitted concentration of half-maximal effect; nearly all actives have a fitted effect of over 60% in size
Target sequence (O15296 whole entry, looked up): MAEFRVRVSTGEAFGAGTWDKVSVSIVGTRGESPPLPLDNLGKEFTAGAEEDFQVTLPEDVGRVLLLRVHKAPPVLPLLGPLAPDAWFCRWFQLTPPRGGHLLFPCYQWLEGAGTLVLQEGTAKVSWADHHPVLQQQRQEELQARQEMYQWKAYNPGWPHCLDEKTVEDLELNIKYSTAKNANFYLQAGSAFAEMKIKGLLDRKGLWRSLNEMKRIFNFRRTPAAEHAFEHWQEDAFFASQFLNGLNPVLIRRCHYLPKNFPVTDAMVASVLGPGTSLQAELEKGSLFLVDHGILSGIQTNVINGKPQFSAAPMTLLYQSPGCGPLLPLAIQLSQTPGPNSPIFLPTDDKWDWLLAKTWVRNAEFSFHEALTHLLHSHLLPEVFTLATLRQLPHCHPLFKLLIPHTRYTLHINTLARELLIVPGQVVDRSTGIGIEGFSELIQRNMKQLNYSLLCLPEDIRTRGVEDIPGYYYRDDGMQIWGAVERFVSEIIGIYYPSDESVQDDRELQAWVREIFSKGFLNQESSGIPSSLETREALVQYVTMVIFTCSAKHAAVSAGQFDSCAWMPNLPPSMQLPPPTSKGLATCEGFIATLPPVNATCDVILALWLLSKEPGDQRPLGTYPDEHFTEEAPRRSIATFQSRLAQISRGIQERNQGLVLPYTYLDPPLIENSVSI
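Purified human 15hLO-2 (50 nM) preincubated 15 min with compound, then 45 uM arachidonic acid for 90 min at RT in 25 mM Hepes pH 7.5, 0.01% Triton X-100. Hydroperoxide detected by Fe-xylenol orange; 573/405 nm absorbance ratio.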
* hit, by the source's call; u = inconclusive; x = no result given; [ ] = another dose, or the depositor's remark. In the library only some 3.2% were active in any assay of this set; here they are far more common. Unless noted, calls come from the whole dose curve; as a rule, active = well fitted curve in the direction sought with a large enough effect; inconclusive = small, poorly fitted or top-dose-only effect, or another doubt; inactive = no such curve, though single readings can be large; an effect the other way counts as inactive or inconclusive. Unless noted, % is set by controls: 0 for no effect and ±100 for the full control effect.

SMILES	PNC inhibitor	ALOX12 inhib	ALOX15B inhib
C[C@H](N[C@@H](C)CCc1ccccc1)[C@H](O)c1ccc(O)cc1	x	-2%	11%
CCC(=O)OC1CCC2C3CCc4cc(O)ccc4C3CC[C@]12C (stereo partly specified)	x	-13%	u
Cc1cc(Br)ccc1N1C(=O)CC(=O)NC1=O	-13	u	-10%
NCCc1c[nH]c2ccc(OC(=O)C(=O)O)cc12	x	2%[11.4 µM]	-4%[11.4 µM]
CS(=O)c1ccc(-c2nc(-c3ccc(F)cc3)c(-c3ccncc3)[nH]2)cc1 (stereo unspecified)	x	-4%	30%
Cc1c(OCC(F)(F)F)ccnc1CS(=O)c1nc2ccccc2[nH]1 (stereo unspecified)	-2	-11%	u
Oc1cc2c(cc1O)[C@H]1c3ccccc3CN[C@@H]1CC2	x	-11%	u
COc1ccc(C(C)=O)cc1CC(C(=O)c1ccc(C)cc1)N(C)C (stereo unspecified)	17	-1%	x
CN1C(=O)C(=Cc2ccc(N3CCCCC3)o2)C(=O)N(C)C1=S	-100*	-2%	-7%
C[C@]12CC[C@H](O)C[C@@H]1CC[C@H]1[C@H]2CC[C@]2(C)[C@H](C(=O)CO)CC[C@@H]12	x	-4%	-14%
CC(N)C(O)c1ccc(O)c(O)c1 (stereo unspecified)	x	-4%	-8%
O=C1C=CC(=O)c2c(O)cccc21	x	-24%	3.2µM*
CCNC(C)(C)[C@@H](SS)c1ccc(Br)cc1	x	-3%[11.4 µM]	-23%[11.4 µM]
O=C1NC(=O)[C@]2(Cc3ccccc3N3CCN(c4ccccc4)CC32)C(=O)N1Cc1ccccc1 (stereo partly specified)	-17	-18%	32µM*
Cc1nc2ccccc2c(=O)n1-c1cccc(O)c1	-107*	-7%	-5%
O=C1NC(=O)C2(Cc3ccccc3N3CCCC32)C(=O)N1Cc1ccccc1 (stereo unspecified)	42	-17%	-10%
CC(=O)OC(C)(C)/C=C/C(=O)[C@](C)(O)[C@H]1[C@H](O)C[C@@]2(C)[C@@H]3CC=C4[C@H](C[C@H](O)C(=O)C4(C)C)[C@]3(C)C(=O)C[C@]12C	-115*	-1%	x
COc1cc2c(cc1OC)[C@@]13CCN4C=C5CCO[C@H]6CC(=O)N2[C@@H]1[C@@H]6[C@H]5C[C@H]43	x	-2%[11.4 µM]	-3%[11.4 µM]
O=C(O)[C@H]1C[C@@H]1[C@H](NP(=O)(c1ccccc1)c1ccccc1)c1ccccc1	-82*	-1%	-4%
CC1=C(O)C(=O)C=C2C1=CC=C1[C@]2(C)CC[C@@]2(C)C3C[C@](C)(C(=O)O)CC[C@@]3(C)CC[C@@]12C (stereo partly specified)	x	u	4µM*
CCOP(=S)(OCC)SCCSCC	x	-1%	-7%
COc1ccc(OCC(=O)N2CCN(C(C)C)CC2)cc1	-100*	-4%	x
O=C(O)c1cc[c]([Hg][Cl])cc1	x	u	3.2µM*
O=P(NS(=O)(=O)c1ccccc1)(Oc1ccccc1)Oc1ccccc1	30	1%	-3%
COC(=O)C1=Nc2ccccc2/C1=C\c1c(O)n(-c2ccc(Br)cc2)c(=O)[nH]c1=O	-124*	u	x
SMILES	PNC inhibitor	ALOX12 inhib	ALOX15B inhib
CN1[C@H](CC(=O)c2ccccc2)CCC[C@H]1C[C@@H](O)c1ccccc1	x	-3%	-1%
CN1[C@@H]2CC[C@H]1CC(O[C@@H](c1ccccc1)c1ccccc1N)C2 (stereo partly specified)	x	3%	16%
O=P(c1ccccc1)(c1nc2ccccc2s1)N1CCOCC1 (stereo unspecified)	-4	-1%	-7%
N[C@H](Cc1ccc(N(CCCl)CCCl)cc1)C(=O)O	x	3%	10%
O=C1NC(=O)N(c2ccc3c(c2)OCO3)C(=O)/C1=C/c1ccc(N2CCCCC2)o1	12	-9%	-19%
COc1cc2c(cc1OC)C(C(=O)N1CCC3(CC1)OCCO3)C(c1ccccc1F)N(C)C2=O (stereo unspecified)	6	7%	x
CC(=O)/C=C/c1ccccc1	x	-3%	-17%
C=CCN1CC[C@]23c4c5ccc(O)c4O[C@@H]2C(=O)CC[C@@]3(O)[C@H]1C5	x	-5%	-6%
COc1cccc(CN2CCN(C(=O)COc3ccc4ccccc4c3)CC2)c1	12	-3%	-5%
CN(C)CS/C(N)=N/[C@H](O)C(Cl)(Cl)Cl	x	-7%[11.4 µM]	2%[11.4 µM]
CC(=O)[O][Hg][c]1ccccc1	x	u	0.32µM*
CN(C)c1ccc(N(C)C)cc1	x	-12%	-2%
Cc1ccc(OP(=O)(Oc2ccc(C)cc2)N2C=Cc3ccccc3[C@H]2C#N)cc1	x	-14%[11.4 µM]	-10%[11.4 µM]
CO[C@@H]([CH2][Hg])CN1C(=O)c2ccccc2S1(=O)=O.Cn1c(=O)c2nc[nH]c2n(C)c1=O	x	0%[11.4 µM]	u
CNc1ccccc1C(=O)O	x	6%	6%
O=c1[nH]c(=O)n(C2CCCCC2)c(O)c1C=Nc1ccc(N2CCOCC2)cc1	-97*	-5%	x
c1ccc(NNc2ccccc2)cc1	x	-8%	-11%
C[C@@]12CC[C@H]3[C@@H](CCC4=C(O)C(=O)CC[C@]43C)[C@H]1CCC2=O	x	-7%	-9%
CCn1c(O)c(/C(C)=N/N2CCCCC2c2cccnc2)c(=O)[nH]c1=S (stereo unspecified)	-13	1%	x
c1nc(N2CC2)c2cnn([C@@H]3CCCCO3)c2n1	x	-2%[11.4 µM]	-6%[11.4 µM]
COc1ccccc1-n1c(O)c(C=NCc2ccc3c(c2)OCO3)c(=O)[nH]c1=O	-107*	-1%	-4%
O=C1CC(=O)N(c2ccc(Cl)cc2Cl)C(=O)N1	-127*	u	2%
CCc1ccc(-n2c(O)c(/C=N/N3CCCCC3c3cccnc3)c(=O)[nH]c2=O)cc1 (stereo unspecified)	-100*	-2%	x
O=C1CC(=O)N(c2ccc3c(c2)OCO3)C(=O)N1	-95*	-5%	2%
O=c1[nH]c(=O)n(C2CCCCCC2)c(O)c1C=NCC1CCCO1 (stereo unspecified)	u	-2%	1%
SMILES	PNC inhibitor	ALOX12 inhib	ALOX15B inhib
O=C(O)[C@H]1C2c3ccccc3C(c3ccccc32)[C@@H]1C(=O)NCC1CC1	x	6%[11.4 µM]	-5%[11.4 µM]
COc1ccc(CCNCc2ccc(F)cc2)cc1OC	-106*	7%	13%
CC(C)CNCCc1ccccn1	x	0%[11.4 µM]	-1%[11.4 µM]
CCOC(=O)c1c(C)n(Cc2ccccc2)c2ccc(OCC(O)Cn3nc(C)nc3C)cc12 (stereo unspecified)	-24	6%	8%
N#C/C(=C\c1ccc(O)c(O)c1)C(N)=S	x	13µM*	25µM*
O.O.[NH-]C1(C(=O)O)CCCC1.[NH-]C1(C(=O)O)CCCC1.[Ni+2]	x	-1%[11.4 µM]	-4%[11.4 µM]
C=CCn1c(O)c(C(CC)=NC(C)c2ccccc2)c(=O)[nH]c1=O (stereo unspecified)	-94*	-3%	-8%
COCCCOc1ccnc(CS(=O)c2nc3ccccc3[nH]2)c1C (stereo unspecified)	x	-10%[0.00818 µM]	13µM*
